“And” between values parts separate entries of the source, which are not always exact repeats. Equal values may be shown once. The source holds several records for some structures; these can differ, active in one and inactive in another. The source made the active and inactive calls. How the source made its calls, unless noted: active means hit-call score of the fitted dose curve at least 0.9, where 1 is the maximum; inactive means score below 0.9.
How the values were obtained:
[1] = read-out: TIMP metallopeptidase inhibitor 2 (TIMP2), TIMP2 (gene 7077); test: BSK_hDFCGF_TIMP2: BioMAP Diversity Plus: hDFCGF Assay for TIMP metallopeptidase inhibitor 2 (TIMP2) Biomarker Activity (AID 2284289); settings: primary human foreskin fibroblasts
Method in brief: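 Primary human foreskin fibroblasts in the hDFCGF system, dosed for 24 h; TIMP-2 level measured by ELISA, fitted in the positive direction against DMSO; cytotoxicity checked in parallel by sulforhodamine B total protein staining.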

[2] = read-out: E-selectin (Homo sapiens) (UniProt P16581); test: BSK_IMphg_ESelectin: BioMAP Diversity Plus: IMphg Assay for Eselectin Biomarker Activity (AID 2284291); settings: primary human endothelial cells with macrophages
Method in brief: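 Human venular endothelial cell–macrophage co-culture, E-selectin measured by ELISA 24 h after chemical dosing. Signal fitted in the positive direction against DMSO as negative control and baseline.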

[3] = BSK_IMphg_SRB: Viability Assessment in the BioMAP Diversity Plus: IMphg Assay (AID 2284292); settings: primary human endothelial cells with macrophages;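 further: measured one day after compound addition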
Method in brief: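 Human venular endothelial cells with macrophages, 24 h after chemical dosing; total protein by 0.1% SRB staining after 10% TCA fixation, read at 560 nm. Positive-direction fitting versus DMSO baseline.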

[4] = read-out: Macrophage colony-stimulating factor (MCSF), CSF1 (gene 1435); test: BSK_IMphg_MCSF: BioMAP Diversity Plus: IMphg Assay for Macrophage colony-stimulating factor (MCSF) Biomarker Activity (AID 2284293); settings: primary human endothelial cells with macrophages
Method in brief: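 Co-culture of human venular endothelial cells and macrophages, 24 hours of chemical exposure. M-CSF quantified by ELISA, with parallel SRB total-protein staining for cytotoxicity; activity fitted relative to DMSO.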

[5] = BSK_IMphg_SRB.Mphg: Macrophage Viability Assessment in the BioMAP Diversity Plus: IMphg Assay (AID 2284295); settings: primary human endothelial cells with macrophages
Method in brief: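 Venular endothelial cells co-cultured with macrophages, read 24 h after dosing. Total protein measured by 0.1% SRB staining after 10% TCA fixation, absorbance at 560 nm. Fitted in positive direction against DMSO baseline.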

[6] = read-out: Thrombomodulin, THBD (gene 7056); test: BSK_LPS_Thrombomodulin: BioMAP Diversity Plus: LPS Assay for Thrombomodulin Biomarker Activity (AID 2284296); settings: primary human HUVEC with PBMC
Method in brief: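 Human umbilical vein endothelial cells co-cultured with PBMC and stimulated with LPS; cell-surface thrombomodulin measured by ELISA 24 hours after compound. Gain or loss versus DMSO; cytotoxicity checked by SRB staining in parallel cultures.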

CD69, CD69 (gene 969) = test: BSK_LPS_CD69: BioMAP Diversity Plus: LPS Assay for CD69 Biomarker Activity (AID 2284303); settings: primary human HUVEC with PBMC
Method in brief: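 Human umbilical vein endothelial cells co-cultured with PBMC under LPS stimulation, chemical exposure 24 h; cell-surface CD69 measured by ELISA and fitted in the positive direction versus DMSO.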

[7] = read-out: Interleukin-10 (IL10), IL10 (gene 3586); test: BSK_IMphg_IL10: BioMAP Diversity Plus: IMphg Assay for Interleukin-10 (IL10) Biomarker Activity (AID 2284294); settings: primary human endothelial cells with macrophages
Method in brief: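 Human venular endothelial cells cocultured with macrophages, dosed 24 h; IL-10 measured by ELISA, activity relative to DMSO. Cytotoxicity assessed in parallel cultures by sulforhodamine B total-protein staining.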

[8] = read-out: Interleukin-1 alpha (IL1a), IL1A (gene 3552); test: BSK_IMphg_IL1a: BioMAP Diversity Plus: IMphg Assay for Interleukin-1 alpha (IL1a) Biomarker Activity (AID 2284290); settings: primary human endothelial cells with macrophages
Method in brief: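 Human venular endothelial cells co-cultured with macrophages, IMphg system. IL-1α is measured by ELISA 24 h after dosing and fitted in the positive direction against DMSO. Cytotoxicity is assessed by SRB staining of parallel cultures.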

IYD (gene 389434) = test: CCTE_GLTED_hIYD: CCTE's human Iodotyrosine Deiodinase (xIYD) Inhibition Assay, Great Lakes Toxicology and Ecology Division (GLTED) Lab (AID 2284317; active means hit-call score of the fitted dose curve at least 0.9, where 1 is the maximum;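 further: cell-free human IYD enzyme made in baculovirus insect cells; iodide freed from monoiodotyrosine measured by cerium arsenite color change at 420 nm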)
Method in brief: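 First, recombinant human IYD (baculovirus-insect cells), MIT and chemical incubated 3 h. Next, iodide isolated on Dowex. Finally, Sandell-Kolthoff rate read at 420 nm, with platewise normalization to MNT and solvent controls.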

Measured: AC50

E-selectin (Homo sapiens), sequence (P16581 whole entry, looked up): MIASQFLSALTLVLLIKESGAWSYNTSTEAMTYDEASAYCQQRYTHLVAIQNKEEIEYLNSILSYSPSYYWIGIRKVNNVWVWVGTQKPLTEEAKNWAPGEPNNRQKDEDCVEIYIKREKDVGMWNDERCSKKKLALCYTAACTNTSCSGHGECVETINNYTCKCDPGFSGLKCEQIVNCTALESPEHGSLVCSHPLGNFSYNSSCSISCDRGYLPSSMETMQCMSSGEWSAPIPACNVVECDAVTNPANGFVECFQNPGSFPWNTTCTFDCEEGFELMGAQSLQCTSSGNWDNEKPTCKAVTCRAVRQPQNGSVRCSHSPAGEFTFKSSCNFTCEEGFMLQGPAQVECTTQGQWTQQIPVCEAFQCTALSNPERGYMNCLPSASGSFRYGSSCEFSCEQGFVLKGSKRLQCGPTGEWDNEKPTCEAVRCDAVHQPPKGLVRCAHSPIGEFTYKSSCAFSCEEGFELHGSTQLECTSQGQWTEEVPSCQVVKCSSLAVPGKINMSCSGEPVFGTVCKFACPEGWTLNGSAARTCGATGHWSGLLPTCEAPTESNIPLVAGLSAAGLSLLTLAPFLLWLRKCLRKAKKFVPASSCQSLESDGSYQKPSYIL

OCCCCC(F)(F)C(F)(F)C(F)(F)C(F)(F)F
not listed: [7] | [8] | IYD (gene 389434)
inactive: all other assays above

CN(C(=O)C(F)(F)C(F)(F)C(F)(F)F)[Si](C)(C)C
not listed: [8] | IYD (gene 389434)
inactive: all other assays above

C=CC(=O)OCC(F)(F)C(F)(F)C(F)(F)COC(=O)C=C
inactive: [1] | [3] | [4] | [5]
active: [3] 43.8 µM | [5] 39.4 µM | [6] 8.08 µM and 7.99 µM | CD69, CD69 (gene 969) 15.9 µM and 10.5 µM

C=CC(=O)OCC(F)(F)C(F)(F)C(F)(F)C(F)(F)C(F)(F)C(F)(F)C(F)(F)C(F)F
inactive: [1] | [3] | [4] | [5] | [6] | CD69, CD69 (gene 969)
active: [5] 7.9 µM | [6] 26.9 µM | CD69, CD69 (gene 969) 23.2 µM

C=CC(=O)OCCC(F)(F)C(F)(F)C(F)(F)C(F)(F)F
inactive: [1] | [8] | [3] | [4] | [7] | [5] | [6] | CD69, CD69 (gene 969)
active: [1] 2.55 µM

OCC(F)(F)C(F)(F)C(F)(F)C(F)(F)C(F)(F)C(F)(F)C(F)(F)C(F)(F)CO
active: [8] 47.6 µM and 50.3 µM | [3] 52.9 µM and 54 µM | [4] 39.7 µM | [5] 46 µM and 39.8 µM
inactive: [1] | [4] | [6] | CD69, CD69 (gene 969)

O=S(=O)(O)CCC(F)(F)C(F)(F)C(F)(F)C(F)(F)C(F)(F)C(F)(F)C(F)(F)C(F)(F)F
inactive: [1] | [3] | [4] | [5] | [6] | CD69, CD69 (gene 969)
active: [6] 8.71 µM

O=C(O)CCC(F)(F)C(F)(F)C(F)(F)F
not listed: [2] | [7] | IYD (gene 389434)
inactive: all other assays above

O=C(O)C(F)(F)C(F)(F)C(F)(F)C(=O)O
not listed: [2] | [7] | IYD (gene 389434)
inactive: all other assays above

O=C(O)C(F)(F)OC(F)(F)C(F)(F)OC(F)(F)C(F)(F)OC(F)(F)F
not listed: [2] | [8] | IYD (gene 389434)
inactive: all other assays above

C[Si](Cl)(Cl)CCC(F)(F)C(F)(F)C(F)(F)C(F)(F)C(F)(F)C(F)(F)F
inactive: [1] | [3] | [4] | [7] | [5] | [6] | CD69, CD69 (gene 969)
active: [1] 0.236 µM

O=S(=O)(Cl)C(F)(F)C(F)(F)C(F)(F)C(F)(F)C(F)(F)C(F)(F)C(F)(F)C(F)(F)F
active: IYD (gene 389434) 100 µM
not listed: [7] | [8]
inactive: all other assays above

CCN(CCO)S(=O)(=O)C(F)(F)C(F)(F)C(F)(F)C(F)(F)C(F)(F)C(F)(F)C(F)(F)C(F)(F)F
inactive: [1] | [4] | [5]
active: [3] 30 µM | [5] 44.2 µM | [6] 16.6 µM and 13.5 µM | CD69, CD69 (gene 969) 8.1 µM and 7.79 µM

NC(=O)C(F)(F)C(F)(F)C(F)(F)C(F)(F)C(N)=O
active: [1] 0.22 µM | [6] 0.598 µM
inactive: [1] | [3] | [4] | [5] | [6] | CD69, CD69 (gene 969)

FC(F)(F)C(F)(F)C(F)(F)C(F)(F)C(F)(F)C(F)(F)C(F)(F)CCI
not listed: [2] | [7] | IYD (gene 389434)
inactive: all other assays above

OCCCC(F)(F)C(F)(F)C(F)(F)C(F)(F)C(F)(F)C(F)(F)C(F)(F)C(F)(F)F
active: [1] 19 µM and 14.6 µM | [8] 47.7 µM and 51 µM | [3] 47.2 µM and 31 µM | [4] 44.4 µM and 42.1 µM | [5] 16.7 µM and 30 µM | [6] 52.8 µM and 52.3 µM | CD69, CD69 (gene 969) 22.1 µM and 43.1 µM

OCC(O)CC(F)(F)C(F)(F)C(F)(F)C(F)(F)F (stereo not given)
inactive: [1] | [3] | [4] | [7] | [5] | [6] | CD69, CD69 (gene 969)
active: CD69, CD69 (gene 969) 0.22 µM

FC(F)(F)C(F)(F)C(F)(F)CC1CO1 (stereo not given)
inactive: [1] | [3] | [4] | [5] | [6] | CD69, CD69 (gene 969)
active: [1] 1.97 µM

O=C(O)CCC(F)(F)C(F)(F)C(F)(F)C(F)(F)C(F)(F)C(F)(F)C(F)(F)F
active: [5] 4.29 µM | IYD (gene 389434) 160 µM
inactive: [1] | [3] | [4] | [5] | [6] | CD69, CD69 (gene 969)

Reference: PubChem BioAssay (EPA / NIEHS)
